Source: PubChem BioAssay (Tox21)
Records with an inconclusive call do not appear. The source made the active and inactive calls. Unless noted, the call rests on the fitted dose curve; in most records, active means well fitted curve in the direction sought with a large enough effect in the repeat runs; inconclusive means weak or mixed curves; inactive means no such curve, though single readings can be large; an effect the other way counts as inactive or inconclusive.

Key:
[1] = qHTS RealTime-Glo MT Cell Viability Assay in HEK293 cells - 0 hour (AID 1224880); further: top concentration of the series differs between compounds; nearly all actives have a fitted effect of over 45% in size
Method in brief: (§1)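 Luminescence readout at each listed time point; HEK293, 600 cells/well, RealTime-Glo MT reagent added with cells; compounds pinned (23 nL in DMSO) after 5 h at 37 C; continuous culture at 37 C.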

[2] = A CellTox Green Cytotoxicity Assay to monitor cytotoxicity in HEK293 cells - 32 hour (AID 1224881); further: nearly all actives have a fitted effect of over 40% in size
Method in brief: (§2)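 Read-out: fluorescence of a cell-impermeant cyanine dye staining DNA of dead cells, proportional to cytotoxicity. HEK293, 600 cells/well with reagent, compound (23 nL DMSO) added after 5 h; reads at 0, 8, 16, 24, 32, 40 h.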

[3] = A CellTox Green Cytotoxicity Assay to monitor cytotoxicity in HepG2 cells - 0 hour (AID 1224882); further: nearly all actives have a fitted effect of over 35% in size
Method in brief: (§3)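 HepG2, 600 cells/well premixed w/ CellTox Green; 5 h settle, 37 C/5% CO2; pintool cpd add (DMSO); 37 C, 40 h; fluorescence read at 0, 8, 16, 24, 32, 40 h.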

[4] = A CellTox Green Cytotoxicity Assay to monitor cytotoxicity in HepG2 cells - 32 hour (AID 1224883); further: nearly all actives have a fitted effect of over 50% in size
Method in brief: as §3

[5] = A CellTox Green Cytotoxicity Assay to monitor cytotoxicity in HEK293 cells - 8 hour (AID 1224884); further: nearly all actives have a fitted effect of over 35% in size
Method in brief: as §2

[6] = qHTS RealTime-Glo MT Cell Viability Assay in HepG2 cells - 16 hour (AID 1224885); further: nearly all actives have a fitted effect of over 50% in size
Method in brief: (§4)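 Tox21 10K library screened in qHTS format on HepG2 cells carrying RealTime-Glo reagents. Compounds were added after a 5 h preincubation, and the luminescent signal from continuous culture was measured repeatedly during 40 h treatment.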

[7] = qHTS RealTime-Glo MT Cell Viability Assay in HEK293 cells - 24 hour (AID 1224886); further: top concentration of the series differs between compounds; nearly all actives have a fitted effect of over 50% in size
Method in brief: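 Luminescence generated by NanoLuc from substrate produced by living HEK293 cells served as the viability signal. Each value reflects the reading at its stated time point during continuous 40 h compound exposure at 37 C.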

[8] = qHTS RealTime-Glo MT Cell Viability Assay in HEK293 cells - 8 hour (AID 1224887); further: top concentration of the series differs between compounds; nearly all actives have a fitted effect of over 50% in size
Method in brief: as §1

[9] = A CellTox Green Cytotoxicity Assay to monitor cytotoxicity in HEK293 cells - 16 hour (AID 1224888); further: nearly all actives have a fitted effect of over 35% in size
Method in brief: as §2

[10] = qHTS RealTime-Glo MT Cell Viability Assay in HepG2 cells - 0 hour (AID 1224889); further: nearly all actives have a fitted effect of over 50% in size
Method in brief: as §4

[11] = A CellTox Green Cytotoxicity Assay to monitor cytotoxicity in HepG2 cells - 8 hour (AID 1224890); further: nearly all actives have a fitted effect of over 45% in size
Method in brief: as §3

[12] = qHTS assay to identify small molecule antagonists of the estrogen receptor alpha (ER-alpha) signaling pathway using the BG1 cell line in the presence of 0.1 nM 17-beta-estradiol - cell viability counter screen (AID 1259241); further: nearly all actives have a fitted effect of over 40% in size
Method in brief: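 VM7Luc4E2 cells (endogenous full-length ER-alpha, 4xERE-luciferase), cultured 5 days in charcoal-stripped serum, exposed to compounds with 0.1 nM 17beta-estradiol (final) for 22 hr at 37C. Viability read in same wells as live-cell protease fluorescence after 30 min.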

[13] = qHTS assay to identify small molecule antagonists of the androgen receptor (AR) signaling pathway using the MDA cell line in the presence of 0.5 nM R1881 - cell viability counter screen (AID 1259242); further: nearly all actives have a fitted effect of over 45% in size
Method in brief: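 Live-cell protease fluorescence, CellTiter-Fluor, 30 min at 37C. Cells: MDA-kb2, 3,000/well, preincubated 5 hr. Compounds plus 0.5 nM R1881 final, 16 hr, 37C, 0% CO2.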

[14] = target: Estrogen receptor (Homo sapiens) (UniProt P03372); assay: qHTS assay to identify small molecule antagonists of the estrogen receptor alpha (ER-alpha) signaling pathway using the BG1 cell line in the presence of 0.1 nM 17-beta-estradiol (AID 1259244); further: nearly all actives have a fitted effect of over 50% in size
Method in brief: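 Luminescence after ONE-Glo (30 min, room temperature) measured ERE-luciferase activity in VM7Luc4E2 cells treated 22 h with compound and 0.1 nM final 17beta-estradiol as stimulator.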

[15] = qHTS assay to identify small molecule phospholipidosis (PLD) inducers (AID 1259344; active means well fitted curve in the direction sought with a large enough effect; an effect the other way counts as inactive or inconclusive)
Method in brief: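 Accumulated phospholipid, stained red by LipidTOX during 24 h compound treatment of HepG2 cells at 37 C, is quantified from images as pit number and intensity, normalised per cell using Hoechst-stained nuclei.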

[16] = qHTS assay to identify small molecule HDAC inhibitors (AID 1259364);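 further: wild-type HCT-116 cells with endogenous class I/II HDAC activity; top concentration of the series differs between compounds; nearly all actives have a fitted effect of over 45% in size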
Method in brief: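 HCT-116 (wild type), 1,500 cells/well, overnight; compound 2 hr 37C 5% CO2; HDAC-Glo I/II reagent 30 min RT; luminescence readout.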

[17] = qHTS assay to identify small molecule HDAC inhibitors - cell viability counter screen (AID 1259365)
Method in brief: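 Wild-type HCT-116 cells, 1,500/well, cultured overnight, then compound-treated 2 h at 37 C. Viability measured as ATP luminescence with CellTiter-Glo after 30 min at room temperature.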

[18] = qHTS assay to identify small molecule agonists of the sonic hedgehog signaling (Shh) pathway - cell viability counter screen (AID 1259366); further: nearly all actives have a fitted effect of over 50% in size
Method in brief: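 NIH/3T3-derived Gli1-Luc reporter cells, 2,000 per well, received compound after 4 h and were treated about 23 h at 37C. Viability measured in the same wells by CellTiter-Fluor fluorescence after 1 h.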

[19] = qHTS assay to identify small molecule antagonists of the sonic hedgehog signaling (Shh) pathway - cell viability counter screen (AID 1259367); further: nearly all actives have a fitted effect of over 55% in size
Method in brief: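 CellTiter-Fluor signal in conditioned medium-stimulated 3T3 Gli1-Luc cells, 23 hr compound exposure, 37C.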

[20] = target: Androgen receptor (Homo sapiens) (UniProt P10275); assay: qHTS assay to identify small molecule antagonists of the androgen receptor (AR) signaling pathway using the MDA cell line in the presence of 0.5 nM R1881 (AID 1259243); further: nearly all actives have a fitted effect of over 50% in size
Method in brief: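 MDA-kb2, MMTV-luc (AR/GR elements); 3,000 cells/well; cpd + 0.5 nM R1881 final; 16 hr 37C, 0% CO2; ONE-Glo 30 min RT; luminescence.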

Measured: Potency

Chain of Estrogen receptor (Homo sapiens) (P03372 whole entry, looked up): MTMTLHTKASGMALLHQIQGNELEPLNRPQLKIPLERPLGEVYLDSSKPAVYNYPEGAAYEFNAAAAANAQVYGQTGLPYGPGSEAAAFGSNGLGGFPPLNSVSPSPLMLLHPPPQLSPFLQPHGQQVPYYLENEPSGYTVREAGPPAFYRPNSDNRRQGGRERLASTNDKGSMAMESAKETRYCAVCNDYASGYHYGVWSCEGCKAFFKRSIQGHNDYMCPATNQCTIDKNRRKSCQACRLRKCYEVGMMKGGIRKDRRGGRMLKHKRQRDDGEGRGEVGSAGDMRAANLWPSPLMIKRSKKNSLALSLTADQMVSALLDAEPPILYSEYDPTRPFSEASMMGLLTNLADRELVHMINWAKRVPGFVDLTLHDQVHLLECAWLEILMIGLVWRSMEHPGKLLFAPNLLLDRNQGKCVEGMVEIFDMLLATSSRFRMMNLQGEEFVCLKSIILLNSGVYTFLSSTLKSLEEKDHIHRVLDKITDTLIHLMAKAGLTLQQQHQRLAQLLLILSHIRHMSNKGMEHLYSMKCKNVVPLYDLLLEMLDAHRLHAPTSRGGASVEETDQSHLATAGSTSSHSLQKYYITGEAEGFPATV
Chain of Androgen receptor (Homo sapiens) (P10275 whole entry, looked up): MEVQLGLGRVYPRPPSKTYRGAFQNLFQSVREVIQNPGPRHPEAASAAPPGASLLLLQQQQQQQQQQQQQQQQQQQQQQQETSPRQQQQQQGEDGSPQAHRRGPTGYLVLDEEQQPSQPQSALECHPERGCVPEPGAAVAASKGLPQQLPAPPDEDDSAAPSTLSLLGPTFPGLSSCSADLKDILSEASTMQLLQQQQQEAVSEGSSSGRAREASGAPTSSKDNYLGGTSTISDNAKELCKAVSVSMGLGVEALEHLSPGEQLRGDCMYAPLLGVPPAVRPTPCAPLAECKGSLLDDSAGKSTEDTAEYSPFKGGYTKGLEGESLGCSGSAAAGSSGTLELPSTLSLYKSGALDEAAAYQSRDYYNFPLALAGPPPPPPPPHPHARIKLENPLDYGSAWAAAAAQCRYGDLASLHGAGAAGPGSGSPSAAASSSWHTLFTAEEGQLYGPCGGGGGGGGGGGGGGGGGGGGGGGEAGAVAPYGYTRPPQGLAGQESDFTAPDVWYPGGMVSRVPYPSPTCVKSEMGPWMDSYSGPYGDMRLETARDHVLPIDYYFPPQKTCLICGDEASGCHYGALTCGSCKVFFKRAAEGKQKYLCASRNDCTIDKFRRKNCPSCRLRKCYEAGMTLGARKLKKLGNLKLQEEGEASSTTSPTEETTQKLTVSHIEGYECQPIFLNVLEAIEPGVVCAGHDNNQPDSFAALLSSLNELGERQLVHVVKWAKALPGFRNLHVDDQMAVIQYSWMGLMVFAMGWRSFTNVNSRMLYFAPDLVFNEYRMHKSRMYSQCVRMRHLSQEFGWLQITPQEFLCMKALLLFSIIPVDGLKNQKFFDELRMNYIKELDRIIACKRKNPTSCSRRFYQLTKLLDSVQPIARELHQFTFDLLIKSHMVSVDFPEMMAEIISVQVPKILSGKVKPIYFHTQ

CN1CCN(c2c(F)cc3c(=O)c(C(=O)O)cn4c3c2SCC4)CC1
not listed: [20]
inactive: all other assays above

CC(C)CCCCCCc1ccc(OCCOCCO)cc1
not listed: [15] | [16]
inactive: all other assays above

CC(C)(C)C1CCCCC1=O (configuration not stated)
not listed: [15] | [20]
inactive: all other assays above

CC1=C(CC(=O)O)c2cc(F)ccc2/C1=C\c1ccc(S(C)(=O)=O)cc1
not listed: [16] | [18]
inactive: all other assays above

CCOc1ccc(OCC)c(Cl)c1
not listed: [15] | [20]
inactive: all other assays above

CC1=CC(=O)CC(C)(C)C1=O
not listed: [15] | [16] | [20]
inactive: all other assays above

C=Cc1ccccc1
not listed: [20]
inactive: all other assays above
